The values that follow come from PubChem BioAssay (NCATS).

Inconclusive results are not listed. A call without a number means that no potency is given here. Activity calls are given as the source filed them. The call rests on the fitted dose curve; in most records, active means well fitted inhibition curve with a large enough effect; inconclusive means small, poorly fitted or top-dose-only effect; inactive means no such curve, though single readings can be large or run the other way.
Potency means the concentration at half of the fitted maximal effect.

The assay can be described thus: NS1 protein of Zika virus - qHTS assay to identify small molecule inhibitors in human HEK 293 cells (AID 1347053). Further: nearly all actives have a fitted effect of over 55% in size. The conditions noted are these: HEK293 ZIKV MR766 infection, NS1 TR-FRET, 24 h; series mostly up to 46.1 µM. In outline: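 Inhibition of NS1 expression was scored in HEK 293 cells given compound 1 h ahead of MR766 virus (MOI = 0.5). Following 24 h at 37 C, two anti-NS1 antibodies generated a TR-FRET signal, scaled between uninfected and infected controls.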
A general note: qHTS replaces the single test concentration by a dilution series.
As for `CC(C)(CO)[C@@H](O)C(=O)NCCC(=O)O`, the Potency result is “inactive”.
Regarding `CCc1cccc(CC)c1NC(=O)N1Cc2[nH]nc(NC(=O)c3ccc(N4CCN(C)CC4)cc3)c2C1`, the Potency result is “inactive”.
The result for `CO[C@@H]1C(N(C)C(=O)c2ccccc2)C[C@H]2O[C@]1(C)n1c3ccccc3c3c4c(c5c6ccccc6n2c5c31)C(=O)NC4=O` (some centres not stated) reads “inactive”; that for `CCOC(=O)[C@H]1O[C@H]1C(=O)N[C@@H](CC(C)C)C(=O)NCCC(C)C`, “inactive”.
The result for `CN[C@@H]1[C@@H](O)[C@@H](O[C@@H]2[C@@H](O)[C@H](O[C@H]3O[C@H](CN)[C@@H](O)[C@H](O)[C@@H]3O)[C@@H](N)C[C@@H]2NC(=O)[C@@H](O)CN)OC[C@]1(C)O` reads “inactive”.
Under `Nc1ncnc2c1ncn2[C@@H]1O[C@H](CO)[C@@H](O)[C@@H]1O` stands “inactive”; under `C=CC[N+]1([C@H]2C[C@H]3[C@@H]4CC[C@H]5C[C@H](O)[C@@H](N6CCOCC6)C[C@]5(C)[C@@H]4CC[C@]3(C)[C@H]2OC(C)=O)CCCC1`, “inactive”.
On to `NC1(C(=O)N[C@@H](CCO)c2ccc(Cl)cc2)CCN(c2ncnc3[nH]ccc23)CC1`, for which the Potency result was “inactive”.
Under `Cc1ccc(C(=O)N(CCCN)[C@@H](c2nc3cc(Cl)ccc3c(=O)n2Cc2ccccc2)C(C)C)cc1` stands “inactive”.
The result for `Cc1ccccc1C(=O)c1ccc(Nc2ccc(Br)cc2N)cc1Cl` reads 9.35 µM (active); that for `COc1ccc2c(c1)CC[C@H]1[C@@H]2CC[C@]2(C)[C@@H](NCCCCCCN3C(=O)C=CC3=O)CC[C@H]12`, “inactive”.
Under `CC1CCN(c2cc(N3CCN(C)CC3)ccc2NC(=O)c2cc(C#N)c[nH]2)CC1` stands “inactive”.
On to `C=CCc1cccc(C=NNC(=O)CN2CCN(Cc3ccccc3)CC2)c1O`, for which the Potency is 13.2 µM (active).
The result for `CN[C@@H](C)[C@H]1[C@H](O)C[C@@]2(C)[C@@H]3CC[C@H]4C(C)(C)[C@@H](NC)CC[C@@]45C[C@@]35CC[C@]12C` reads “inactive”.
The result for `CCc1cc(-c2n[nH]c(C)c2-c2ccc3c(c2)OCCO3)c(O)cc1O` reads “inactive”; that for `O=C(O)CCC=CCC[C@@H]1[C@H](N2CCCCC2)[C@@H](O)C[C@@H]1OCc1ccc(-c2ccccc2)cc1`, “inactive”.
The result for `CCC[C@@H](NC(=O)[C@@H]1[C@H]2CCC[C@@H]2CN1C(=O)[C@@H](NC(=O)[C@@H](NC(=O)c1cnccn1)C1CCCCC1)C(C)(C)C)C(=O)C(=O)NC1CC1` reads “inactive”.
